Compounds with a hit are over-represented: about 2.1% of the library has one in this group of screens.
aDG glyco act: increases alpha dystroglycan glycosylation. Pro5-aDG cells, alpha-DG glycosylation AlphaScreen (IIH6); 0% Pro5, 100% B10-LARGE cell signal. activation, % at 10 µM. actives 0.22% (n = 360,000). AID 624168;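 active means activation of at least 8% versus controls, or a plate z-score of at least 8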;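 further: Pro5 are CHO cells carrying HIG-tagged alpha-DG that lacks glycosylation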
GalR3 antagonist: antagonists of human GalR3; O60755; HEK293 GalR3-CNG cAMP membrane potential fluorescence; galR3 body fused to GalR1 C-terminus; inhibition, % at 3 µM; actives 0.44% (n = 360,000);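 active means inhibition above the screen-wide average plus 3 SD, cut at about 13% in these data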;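 further: forskolin and galanin both at EC90 stimulate the cells; cAMP rise reported by CNG channel membrane potential dye signal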
Target sequence (O60755 1-299 limits assumed): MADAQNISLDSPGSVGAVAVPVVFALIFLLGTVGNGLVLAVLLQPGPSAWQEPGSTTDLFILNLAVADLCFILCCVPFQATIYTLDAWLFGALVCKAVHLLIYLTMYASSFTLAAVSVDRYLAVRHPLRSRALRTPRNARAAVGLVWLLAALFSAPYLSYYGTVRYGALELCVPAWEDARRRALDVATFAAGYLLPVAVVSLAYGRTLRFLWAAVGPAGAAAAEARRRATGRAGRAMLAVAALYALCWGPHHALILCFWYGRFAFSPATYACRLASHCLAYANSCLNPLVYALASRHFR
NR2F2 inh: inhibitors of human COUP-TFII (NR2F2); HEK293T NGFI-A luciferase reporter, luminescence; actives 0.7% (n = 370,000); inhibition, % at 8.6 µM; P24468;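 active means inhibition above a per-plate cutoff, mean inhibition of test wells between control levels plus 3 SD, cut at about 38% in these data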;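 further: cells cotransfected with COUP-TFII expression vector driving the NGFI-A reporter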
Gli-Sufu block: antagonists of Gli-Sufu signaling; inhibition, % at 5 µM; Sufu-KO-LIGHT fibroblasts, Gli luciferase reporter luminescence; AID 588413; actives 0.74% (n = 340,000);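 active means inhibition above about 55%, limit read from the data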
Env fusion inh: inhibitors of HIV Env-mediated cell fusion; HeLa-JRFL Env/CEM21 cell fusion, luciferase; actives 1.1% (n = 360,000); inhibition, % at 12.3 µM; AID 651610;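 active means mean replicate inhibition score of at least 50 and every replicate individually at or above 50; inconclusive means only one of the two criteria met; inactive means mean below 50 and not all replicates reaching 50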
Gal4-VP16 ctr: inhibits VP16 reporter, flagging COUP-TFII antagonist hits; inhibition, % at 8.5 µM; actives 25% (n = 2,500); HEK293 Gal4-VP16 luciferase reporter, luminescence; shares compounds with NR2F2 inh; AID 687007; in the data active means inhibition above about 13%
COUP-TFII conf: confirmation of human COUP-TFII (NR2F2) inhibitors; AID 687008; inhibition, % at 8.5 µM; actives 45% (n = 2,500); shares compounds with NR2F2 inh; HEK293 NGFI-A luciferase reporter, luminescence;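 active means mean inhibition over three repeats above a set limit taken from the earlier primary screen, cut at about 38% in these data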
Numbers stand for hits; . = inactive; ? = inconclusive; / = no result given; ! = not active in a repeat.

SMILES | aDG glyco act | GalR3 antagonist | NR2F2 inh | Gli-Sufu block | Env fusion inh | Gal4-VP16 ctr | COUP-TFII conf
COCC#Cc1cnc2c(c1)C(=O)N([C@H](C)CO)C[C@H](C)[C@H](CN(C)C(=O)C1CCCCC1)O2 | / | / | / | / | . | / | /
COc1cc(C#Cc2c(-c3cncn3C)n(C)c3ccc(-c4cnc(OC)nc4)cc23)cc(OC)c1 | . | . | 44.7 | . | . | . | .
CN(CC(O)CON=C1c2ccccc2-c2ccccc21)S(=O)(=O)c1ccc(Br)cc1 (configuration not stated) | . | . | . | . | . | / | /
Cc1cc(C2=NNC(=NC3CC3)SC2)c(C)n1Cc1ccco1 | . | . | 88.5 | 84.0 | . | 77.3 | 103.1
O=C(c1ccccc1)c1ccc(Cn2cc(CCCO)nn2)cc1 | . | . | 37.4 | . | . | . | .
C[C@@H]1CCCCO[C@@H](CN(C)Cc2ccccc2)[C@H](C)CN([C@H](C)CO)C(=O)c2cc(NC(=O)NC3CCCCC3)ccc2O1 | / | / | / | / | . | / | /
COc1cccc(-c2cc(NC=O)c3ncc(-c4cc(OC)c(OC)c(OC)c4)n3c2)c1 | . | . | . | / | . | / | /
Cc1cc(-c2ccc(C)c(S(=O)(=O)NCCCN3CCN(c4ccccc4)CC3)c2)on1 | . | . | 61.9 | . | . | . | .
CC[C@@]1(C(=O)OC)N[C@H](CN(C)C(=O)c2ccccc2)[C@@H]2C(=O)N(Cc3ccccc3)C(=O)[C@@H]21 | . | . | . | . | . | / | /
CCOc1ccc(-c2cc(CCCC(=O)NCc3ccc(C)cc3)no2)cc1 | . | / | 44 | . | . | 32 | .
CC(=O)N1CCCc2cc(S(=O)(=O)N3CCCC(C(=O)N4CCN(c5ccccc5)CC4)C3)ccc21 (configuration not stated) | . | . | 41 | . | . | . | .
CCCCCCCCCCCCCCCC[n+]1ccccc1 | . | . | 50.8! | 83.5 | . | . | .
Cc1ccc(S(=O)(=O)Nc2ccc3c(c2)C(=O)N([C@@H](C)CO)C[C@@H](C)[C@H](CN(C)Cc2ccc(C(F)(F)F)cc2)OCCCC[C@H](C)O3)cc1 | / | / | / | / | . | / | /
O=[N+]([O-])c1ccc(N2CCN(c3ccc([N+](=O)[O-])cc3CO)CC2)c(CO)c1 | . | . | 60 | . | . | . | .
CC(=O)N[C@@H](C)CCc1ccc(Oc2ccc(OC(C)C)nc2)cc1 | / | / | 39 | / | / | . | .
O=C(c1ccc(F)cc1)C1CCN(Cc2ccc(F)cc2)CC1 | . | . | . | / | . | / | /
CC(C)N1CCN(CCCc2ccccc2)CC1CCO (configuration not stated) | . | . | . | . | . | / | /
COc1ccc([Si](C)(C)[C@@H]2[C@@H](CCO)O[C@]3(C(=O)N(Cc4ccccc4)c4ccc(N5CCCCC5=O)cc43)[C@H]2C)cc1 | / | / | / | / | . | / | /
COc1ccc2c(c1)sc1nc(-c3ccccc3)cn12 | 14.0 | . | 46.6 | . | / | 47.4 | 39.7
C=CCNc1nc(-c2sc(NC(=O)C(C)(C)C)nc2C)c(-n2cc(-c3ccccc3)nn2)s1 | . | . | 38 | / | . | . | .
N#Cc1cc2cc3c(cc2nc1SCC(=O)N1CCOCC1)OCCO3 | . | . | 46.4 | . | . | 24.2 | 59.0
CN(C)C(=O)CSc1nnc(Cc2ccccc2)n1Cc1ccco1 | . | . | . | . | . | / | /
COc1ccc(C2SCC(=O)N2CCc2ccc(OC)c(OC)c2)cc1 (configuration not stated) | . | . | 43 | . | . | . | .
CC(Oc1ccc(Cl)cc1Cl)c1nc(-c2ccc(NC(=O)c3ccncc3)cc2)no1 (configuration not stated) | . | . | 80 | . | / | . | .
N#Cc1ccccc1COc1ccc(/C=C/C(=O)O)cc1 | . | . | 68 | . | . | 63 | 51
SMILES | aDG glyco act | GalR3 antagonist | NR2F2 inh | Gli-Sufu block | Env fusion inh | Gal4-VP16 ctr | COUP-TFII conf
CC1CCc2nc(NC(=O)C3COc4ccccc4O3)sc2C1 (configuration not stated) | . | / | 64 | . | . | 18 | 57
COc1cc(/C=C/C(=O)Nc2ccc(OC)c(S(=O)(=O)N3CCOCC3)c2)ccc1OC(F)F | . | . | 38 | . | / | 13 | .
CCCCCCC(=O)N(O)C1CC(=O)N(c2ccc(Br)cc2)C1=O (configuration not stated) | . | . | 39.9 | . | . | . | 51.8
COc1ccc(-c2csc(NC(=O)Cc3ccccc3F)n2)cc1OC | . | . | 49 | . | . | . | .
CCC(NC(=O)CCc1c(C)c2cc3c4c(oc3cc2oc1=O)CCCC4)C(=O)O (configuration not stated) | . | . | 40.4 | . | . | 46.1 | 41.9
C[C@H](CO)N1C[C@H](C)[C@@H](CN(C)CC2CC2)Oc2c(NC(=O)c3ccc(-c4nccs4)cc3)cccc2C1=O | / | / | / | / | . | / | /
CC(C)CC#Cc1ccc2c(c1)O[C@H](CN(C)C(=O)CN(C)C)[C@H](C)CN([C@@H](C)CO)S2(=O)=O | / | / | / | / | . | / | /
O=C(Nc1ccc(Cl)c(Cl)c1)N[C@H]1CC[C@H](CCn2cc(C3CC3)nn2)O[C@H]1CO | / | / | / | / | . | / | /
O=C(Nc1ccc(F)cc1)Nc1ccc2c(c1)[C@H]1C[C@@H](CC(=O)N3CCCCC3)O[C@@H](CO)[C@H]1O2 | / | / | / | / | . | / | /
Cc1ccc(C(=O)CSC2=C(C#N)C(c3ccco3)C3=C(CCCC3=O)N2)cc1 (configuration not stated) | . | . | . | . | . | / | /
C[C@H](CO)N1C[C@H](C)[C@@H](CN(C)C(=O)C2CCCCC2)Oc2ncc(-c3cccnc3)cc2C1=O | / | / | / | / | . | / | /
CCNC(=O)C[C@H]1CC[C@@H]2[C@H](COc3ccc(NC(=O)c4ccc(F)cc4)cc3C(=O)N2C)O1 | / | / | / | / | . | / | /
Nc1ccc2nc(SCC(=O)N3CCN(c4ccccc4)CC3)sc2c1 | . | . | 55.4 | . | . | . | .
O=C(C[C@@H]1C=C[C@@H](NC(=O)Nc2ccc3c(c2)OCO3)[C@@H](CO)O1)NCc1ccc(F)cc1 | / | / | / | / | . | / | /
C[C@@H]1CN([C@@H](C)CO)C(=O)c2cccc(NC(=O)Nc3ccc(F)cc3)c2O[C@H]1CN(C)Cc1ccccc1 | / | / | / | / | . | / | /
C[C@@H]1CCCCO[C@@H](CN(C)C(=O)Cc2ccccc2)[C@H](C)CN([C@@H](C)CO)C(=O)c2cc(NC(=O)NC3CCCCC3)ccc2O1 | / | / | / | / | . | / | /
O=C(NC1Cc2ccccc2C1)[C@H]1N[C@H]2c3cccc(=O)n3C[C@H]2[C@@H]1CO | / | / | / | / | . | / | /
COc1ccc(-c2cc(C)no2)cc1S(=O)(=O)NCCCN1CCN(c2ccccc2)CC1 | . | . | . | . | . | / | /
C=CCn1c(SCC(=O)Nc2sccc2C(N)=O)nc2sc(CC)cc2c1=O | . | . | 42 | . | / | . | .
O=C(CCCOc1ccccc1)Nc1ccc(Cl)c(S(=O)(=O)N2CCOCC2)c1 | . | . | 49.2 | . | . | . | .
O=C(Cn1nc(C(=O)O)c2ccccc2c1=O)Nc1cccc(S(=O)(=O)N2CCOCC2)c1 | . | . | . | . | / | / | /

Screening data (PubChem)
